This is part of a sample that, as a whole, favours compounds with a hit. Of some 83,000 tested, about 20% had one in any assay.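 Step 1: grow cells in 96-well plates. Step 2: add test compound at a single concentration. Step 3: incubate 48 h. Step 4: record percent growth.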 Activity calls are given as the source filed them.
The molecules below were run on SN12C renal (assay: NCI-60 one-dose screen, 48 h (100 = growth as untreated, 0 = no growth, -100 = all killed)). Settings: 10 µM unless noted.
Procedure: Growth inhibition of the SN12C human tumor cell line is measured as a screen for anti-cancer activity. Cells are grown in 96 well plates and exposed to the test compound for 48 hours. Compounds are tested at a single concentration, which is 10^-5 M for most compounds. The reported endpoint is percent growth (GI% or GIPRCNT), where numbers from 0 - 100% represent growth inhibition, and numbers from -100% - 0 represent cell death. For example, a value of 40 represents 60% growth inhibition. A value of 0 means no net growth occurred over the course of the experiment. A value of -40 indicates 40% of cells at the beginning of the experiment died by the end of the experiment. A value of -100 means all cells are dead at the end of the experiment.
NCI-60 Human Tumor Cell Lines Screen was performed using the standard one-dose NCI protocol, which is described in more detail at https://dtp.cancer.gov/discovery_development/nci-60/default.htm.
Compounds with GIPRCNT values below 10 were considered active. Activity score was based on GIPRCNT using the following formula: […]
Score is 0 for GIPRCNT values of 100 or above, 50 for GIPRCNT values of 0, and 100 for GIPRCNT values of -100.

SMILES	growth
c1ccc(-c2nc(N3CCNCC3)c3oc(-c4ccccc4)nc3n2)cc1	-82.1% (active)
Cc1c(-c2cnc3ccc(Cl)cc3c2C(=O)O)nnn1-c1ccc(Cl)cc1	89.5% (inactive)
CN(C)CCCN(CCC1CCCCC1)CCC1CCCCC1	80.4% (inactive)
C=C1C(=O)O[C@H]2[C@H]1CC/C(CNC(=O)/C=C/c1cc(OC)c(OC)c(OC)c1)=C\CC[C@@]1(C)O[C@@H]21	28.1% (inactive)
CC(=O)CC(=O)c1ccccc1.[Cu+2]	105% (inactive)
O=c1c(Cc2ccc(F)cc2)cc(-c2ccccc2)nn1C/C(=N/O)c1ccccc1	17.2% (inactive)
Nc1ncc(-c2ccc3ncnc(N4CCc5ccc(Cl)cc54)c3c2)cn1	7.41% (active)
C(=N\Nc1nnc2n1N=C(c1ccccc1)CS2)/c1ccc(OCc2ccccc2)cc1	98.6% (inactive)
COC(CCP(=O)(c1ccccc1)c1ccccc1)(C(=O)c1ccccc1)c1ccccc1 (stereo not given)	96.7% (inactive)
O=C(/C=C/c1ccco1)c1ccc(Nc2ccnc3cc(Cl)ccc23)cc1	90.6% (inactive)
COc1ccc(Cn2cc(C(=O)N=Nc3c(O)[nH]c4ccc(Br)cc34)nn2)cc1	102% (inactive)
CC1=NC(=S)NC(c2ccccc2)/C1=C1/CC(c2ccccc2O)NN1 (stereo not given)	97.5% (inactive)
CCOC(=O)c1c(C)c2c(n1Cc1ccccc1)CSc1cc(C#N)c(=O)[nH]c1-2	80.6% [100 µM] (inactive)
O=C(O)/C=C/c1cn(-c2ccccc2)nc1-c1ccc(F)cc1	91.1% (inactive)
CCN(CC)CCCNc1cc(OC)cc2cccnc12	97.7% (inactive)
CC(C)(C)[C@H](OCc1cn([C@H]2C[C@@H](O)[C@@H](CO)O2)c(=O)[nH]c1=O)c1ccc(C#Cc2ccccc2)cc1[N+](=O)[O-]	88.5% (inactive)
CCCCCCCCOC(=O)c1c(C)[nH]c(/C=C2\N=C(c3ccc[nH]3)C=C2OC)c1C	11.7% (inactive)
CCCCCC(C)(O)C(C(=O)O)c1ccccc1 (stereo not given)	97.8% (inactive)
CN1CCN(c2ccc(Nc3ncc4[nH]c(=O)n(Cc5ccccc5N)c4n3)cc2)CC1	86.5% (inactive)
O=c1c(/C=C/c2c(O)ccc3ccccc23)nnc2sc(-c3cccc([N+](=O)[O-])c3)nn12	45.9% (inactive)

SMILES	growth
Cc1ccccc1NC(=O)Cn1cc(CN2CCN(c3ccnc4cc(Cl)ccc34)CC2)nn1	94.7% (inactive)
CCc1ccc(Cc2cnc(NC(=O)c3cc(C)oc3C)s2)cc1	45.1% (inactive)
COc1cccc(/C=C/C(=O)/C=C(/C=C/c2cccc(OC)c2OC)OB(F)F)c1OC	43% (inactive)
Cn1cc(-c2ccc3occ(-c4cccc(-c5ccncc5)c4)c3n2)cn1	13.1% (inactive)
C=C(c1ccc(C(=O)O)c(F)c1)c1cc2c(cc1C)C(C)(C)C=CC2(C)C	83.1% (inactive)
CCN=c1sc2c(n1NC(=O)c1cc3ccc1CCc1ccc(cc1)CC3)C(=O)c1ccccc1C2=O	-91.2% (active)
O=C1C=CC2(O)OC(c3ccccc3)CC(=O)C2=C1O (stereo not given)	78.9% (inactive)
CCOC(=O)c1c(N)sc2cc(O)ccc12	101% (inactive)
COc1cc2c(cc1OC)CC[N+](CCC[N+](C)(C)C)=C2	98% (inactive)
Cc1cc2c(C(C)C)c(O)c(O)c(/C=N/O)c2c(O)c1-c1c(C)cc2c(C(C)C)c(O)c(O)c(/C=N/O)c2c1O	43.7% (inactive)
C=CCn1c(SCC(=O)Nc2ccc(C(=O)/C=C/c3ccc(Cl)cc3)cc2)nnc1-c1ccc(Cl)c(Cl)c1	82.3% (inactive)
NCCNc1ccc([N+](=O)[O-])cc1	103% (inactive)
CN(C)CCOc1ccc(/C(=C(/CCCCCCCCCC[P+](c2ccccc2)(c2ccccc2)c2ccccc2)c2ccccc2)c2ccccc2)cc1	-86.2% (active)
C#Cc1ccc(NC(=O)Cc2ccc(/C=C/C(=O)c3nccn3C)cc2)cc1	68% (inactive)
CN1CCN(Cc2ccc(NC(=O)c3cncc(C#Cc4c(N)ncc5ccccc45)c3)cc2C(F)(F)F)CC1	-97.4% (active)
COc1ccc(CNc2c3ccccc3nc3ccccc23)cc1OC	22.5% (inactive)
c1ccc2c(-c3cnn4cc(-c5ccc(N6CCNCC6)cc5)cnc34)ccnc2c1	-75.5% (active)
O=C(Nc1ccc(Cl)cc1)C1=NCCCCN1	94.5% (inactive)
O=C(O)/C=C\C(=O)Nc1ccc2c(c1)Cc1cc(F)ccc1-2	100% (inactive)
O=C(Nc1cccc(Cl)c1)Oc1c(Cl)c(Cl)c(Cl)c(Cl)c1Cl	97.1% (inactive)

Source: PubChem BioAssay (NCI)
